PubChem BioAssay (NCI)
Compounds without any hit were thinned out: in the full panel of roughly 83,000, 20% have a hit.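 Negative percent growth values reflect cell death: -40 means 40% of the cells present at the start died, and -100 means all died.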 Active and inactive are the calls of the source. Rule for the calls: active = growth percent below 10; inactive = the rest.

Tests used:
Assay in all cases: NCI-60 one-dose screen, 48 h (100 = growth as untreated, 0 = no growth, -100 = all killed)
Settings in all cases: 10 µM unless noted
NCI-H23 lung = system: NCI-H23 lung
NCI-H226 lung = system: NCI-H226 lung
NCI-H322M lung = system: NCI-H322M lung
HOP-62 NSCLC = system: HOP-62 NSCLC
NCI-H460 lung = system: NCI-H460 lung
NCI-H522 lung = system: NCI-H522 lung
A549/ATCC NSCLC = system: A549/ATCC NSCLC
786-0 renal = system: 786-0 renal
COLO 205 colon = system: COLO 205 colon
DU-145 prostate = system: DU-145 prostate
K-562 leukemia = system: K-562 leukemia
MALME-3M melanoma = system: MALME-3M melanoma
MDA-MB-231 breast = system: MDA-MB-231 breast
RXF 393 renal = system: RXF 393 renal
SF-268 CNS = system: SF-268 CNS
SF-295 CNS = system: SF-295 CNS
SF-539 CNS = system: SF-539 CNS
UACC-257 melanoma = system: UACC-257 melanoma
M14 melanoma = system: M14 melanoma
HOP-92 NSCLC = system: HOP-92 NSCLC

Measured: growth

Cc1nc2ccc(-n3ncc(C(=O)c4cc5ccccc5[nH]4)c3N)cc2[nH]1
inactive: NCI-H23 lung 74% | NCI-H226 lung 48.4% | NCI-H322M lung 86.5% | HOP-62 NSCLC 55.9% | NCI-H522 lung 36.5% | A549/ATCC NSCLC 36.9% | 786-0 renal 55.2% | COLO 205 colon 38.7% | DU-145 prostate 60.7% | K-562 leukemia 17.4% | MALME-3M melanoma 64.5% | MDA-MB-231 breast 53.9% | RXF 393 renal 15.5% | SF-268 CNS 50.5% | SF-295 CNS 53.5% | UACC-257 melanoma 79.5% | M14 melanoma 61.1%
active: NCI-H460 lung 5.14% | SF-539 CNS -2.11%

C[C@@H](N)c1ccc(C(=O)Nc2ccnc3[nH]ccc23)cc1
active: COLO 205 colon 5.34% | RXF 393 renal -18%
inactive: NCI-H23 lung 45% | NCI-H226 lung 51% | NCI-H322M lung 41.5% | HOP-62 NSCLC 13.9% | NCI-H460 lung 47.9% | NCI-H522 lung 11% | A549/ATCC NSCLC 14.8% | 786-0 renal 33.2% | DU-145 prostate 52.3% | K-562 leukemia 63.7% | MALME-3M melanoma 75.1% | MDA-MB-231 breast 50% | SF-268 CNS 50.6% | SF-295 CNS 61.5% | SF-539 CNS 11.1% | UACC-257 melanoma 68.9% | M14 melanoma 64.9%

COc1cc(Nc2ncc(F)c(Nc3ccc4c(n3)NC(=O)C(C)(C)O4)n2)cc(OC)c1OC
inactive: NCI-H23 lung 52.1% | NCI-H226 lung 12.2% | NCI-H322M lung 41.8% | HOP-62 NSCLC 27.3% | NCI-H460 lung 65% | A549/ATCC NSCLC 26.8% | 786-0 renal 29% | COLO 205 colon 18.9% | DU-145 prostate 48.8% | K-562 leukemia 66.5% | MALME-3M melanoma 88.7% | MDA-MB-231 breast 41.7% | SF-268 CNS 29.8% | SF-295 CNS 59.9% | UACC-257 melanoma 57.1% | M14 melanoma 57.5%
active: NCI-H522 lung 6.57% | RXF 393 renal -40.3% | SF-539 CNS -14.8%

CC1(C=O)NC(=O)NC1=O (stereo not given)
inactive: NCI-H23 lung 105% | NCI-H226 lung 92.8% | NCI-H322M lung 102% | HOP-62 NSCLC 68.4% | NCI-H460 lung 108% | NCI-H522 lung 77.1% | A549/ATCC NSCLC 55.7% | 786-0 renal 104% | COLO 205 colon 100% | DU-145 prostate 111% | K-562 leukemia 103% | MALME-3M melanoma 118% | MDA-MB-231 breast 103% | SF-268 CNS 101% | SF-295 CNS 103% | SF-539 CNS 103% | M14 melanoma 103%

Cc1ccccc1N1C(c2ccccc2)=NNC12C=CC(=O)C=C2Cl (stereo not given)
inactive: NCI-H23 lung 98.1% | NCI-H226 lung 115% | NCI-H322M lung 95.4% | HOP-62 NSCLC 98.3% | NCI-H460 lung 115% | HOP-92 NSCLC 114% | NCI-H522 lung 95.2% | A549/ATCC NSCLC 75.5% | 786-0 renal 106% | DU-145 prostate 110% | K-562 leukemia 96.4% | MALME-3M melanoma 98.6% | MDA-MB-231 breast 111% | RXF 393 renal 132% | SF-268 CNS 99.1% | SF-295 CNS 108% | SF-539 CNS 93.4% | UACC-257 melanoma 81.1% | M14 melanoma 105%

CNC(=O)c1cccc2cc(Oc3ccnc4cc(OCC5(N)CC5)c(OC)cc34)ccc12
inactive: NCI-H23 lung 63.9% | NCI-H226 lung 47.1% | NCI-H322M lung 74.3% | HOP-62 NSCLC 51.7% | NCI-H460 lung 56% | NCI-H522 lung 46.3% | A549/ATCC NSCLC 57.4% | 786-0 renal 76.8% | COLO 205 colon 58% | DU-145 prostate 77.7% | K-562 leukemia 19.5% | MALME-3M melanoma 74.3% | MDA-MB-231 breast 60.8% | RXF 393 renal 39.8% | SF-268 CNS 52.4% | SF-295 CNS 58.4% | SF-539 CNS 12.6% | UACC-257 melanoma 90.2% | M14 melanoma 56.1%

O=CC(OC(=O)c1ccccc1)C(OC(=O)c1ccccc1)C(COC(c1ccccc1)(c1ccccc1)c1ccccc1)OC(=O)c1ccccc1 (stereo not given)
inactive: NCI-H23 lung 51.3% | NCI-H226 lung 76.4% | NCI-H322M lung 97.1% | HOP-62 NSCLC 99.8% | NCI-H460 lung 89.2% | NCI-H522 lung 40.4% | A549/ATCC NSCLC 97.5% | COLO 205 colon 57.2% | DU-145 prostate 86% | MALME-3M melanoma 67.9% | MDA-MB-231 breast 48.4% | SF-268 CNS 38.5% | SF-295 CNS 93.5% | SF-539 CNS 76.5% | M14 melanoma 53.4%
active: HOP-92 NSCLC -54.6%

N#Cc1ccc(-n2nnc3ccccc32)cc1C#N
inactive: NCI-H23 lung 94% | NCI-H226 lung 96.7% | NCI-H322M lung 111% | HOP-62 NSCLC 94.6% | NCI-H460 lung 107% | NCI-H522 lung 88.1% | A549/ATCC NSCLC 87.2% | 786-0 renal 99.5% | COLO 205 colon 104% | DU-145 prostate 93.5% | K-562 leukemia 93% | MALME-3M melanoma 96.6% | MDA-MB-231 breast 111% | RXF 393 renal 100% | SF-268 CNS 105% | SF-295 CNS 91.5% | SF-539 CNS 101% | UACC-257 melanoma 89.4% | M14 melanoma 106%

CCN(CC)Cc1cc(Nc2cc(C(F)(F)F)c(C#N)c3nc4ccccc4n23)ccc1O
inactive: NCI-H23 lung 17.2% | NCI-H226 lung 16.5% | NCI-H322M lung 16.3% | HOP-62 NSCLC 14% | 786-0 renal 11.9% | DU-145 prostate 25.1% | K-562 leukemia 11.3% | SF-268 CNS 26.7% | M14 melanoma 24.3%
active: NCI-H460 lung 6.25% | HOP-92 NSCLC -30.2% | NCI-H522 lung -55.3% | A549/ATCC NSCLC 6.97% | MDA-MB-231 breast -8.6% | RXF 393 renal 0.263% | SF-295 CNS 5.79% | SF-539 CNS 5.91%

NC1(c2ccc(-c3nc4ccn5c(=O)[nH]nc5c4cc3-c3ccccc3)cc2)CCC1
active: NCI-H522 lung 5.02% | 786-0 renal 9.74% | COLO 205 colon -19.8% | K-562 leukemia -16.8% | MALME-3M melanoma -70.8% | RXF 393 renal -21.7% | SF-295 CNS -65.5% | SF-539 CNS -80.9% | UACC-257 melanoma -67.6% | M14 melanoma -66.5%
inactive: NCI-H23 lung 73.5% | NCI-H226 lung 67.7% | NCI-H322M lung 59.2% | HOP-62 NSCLC 50.3% | NCI-H460 lung 23.6% | A549/ATCC NSCLC 32.8% | DU-145 prostate 60.9% | MDA-MB-231 breast 37.4% | SF-268 CNS 52.3%

COc1ccc(C(=O)N2c3ccccc3Sc3ccccc32)c(F)c1
inactive: NCI-H23 lung 32.4% | NCI-H226 lung 46.1% | NCI-H322M lung 44.2% | HOP-62 NSCLC 37.1% | NCI-H460 lung 12% | A549/ATCC NSCLC 27.2% | 786-0 renal 23.1% | K-562 leukemia 12.7% | MALME-3M melanoma 46.6% | MDA-MB-231 breast 52.5% | SF-268 CNS 53.1% | UACC-257 melanoma 67.1%
active: NCI-H522 lung 0.479% | COLO 205 colon 8.26% | DU-145 prostate 5.05% | RXF 393 renal -23.1% | SF-295 CNS 8.85% | SF-539 CNS -15.8% | M14 melanoma 2.04%

Cc1cc(C(O)CN(C)C)cc2c1ccc1cc(C(C)C)ccc12 (stereo not given)
inactive: NCI-H23 lung 30.1% | NCI-H226 lung 33.6% | HOP-62 NSCLC 50.2% | A549/ATCC NSCLC 32.9% | 786-0 renal 14.5% | DU-145 prostate 55.7% | SF-268 CNS 62.2% | SF-539 CNS 71.5%
active: NCI-H322M lung -10.1% | NCI-H460 lung -35.7% | NCI-H522 lung -25% | COLO 205 colon -78.1% | K-562 leukemia -20.2% | MALME-3M melanoma -77.3% | MDA-MB-231 breast -35.1% | RXF 393 renal -47.8% | SF-295 CNS -66.1% | UACC-257 melanoma -74.4% | M14 melanoma -100%

CC/C(=C(\c1ccc(OCCN2CCCCCCC2)cc1)c1ccc(OC(=O)C2CCCCC2)cc1)c1ccc(Cl)cc1
inactive: NCI-H23 lung 99.4% | NCI-H226 lung 100% | NCI-H322M lung 80.9% | HOP-62 NSCLC 102% | NCI-H460 lung 106% | NCI-H522 lung 89.4% | A549/ATCC NSCLC 104% | 786-0 renal 104% | COLO 205 colon 123% | DU-145 prostate 108% | K-562 leukemia 84.8% | MALME-3M melanoma 94.1% | MDA-MB-231 breast 93.3% | RXF 393 renal 110% | SF-268 CNS 94.7% | SF-295 CNS 104% | SF-539 CNS 102% | UACC-257 melanoma 87.3% | M14 melanoma 91.1%

O=C1NC(=O)[C@@H](c2cn3c4c(cccc24)CCC3)[C@@H]1c1c[nH]c2ccccc12
active: HOP-62 NSCLC 5.24% | NCI-H460 lung 5.41% | NCI-H522 lung -0.0655% | A549/ATCC NSCLC 6.25% | COLO 205 colon -57.3% | K-562 leukemia 9.6% | RXF 393 renal 6.54% | SF-539 CNS -17.3% | M14 melanoma 8.08%
inactive: NCI-H23 lung 32.5% | NCI-H226 lung 57% | NCI-H322M lung 41.9% | 786-0 renal 21.5% | DU-145 prostate 15% | MALME-3M melanoma 59.7% | MDA-MB-231 breast 34.1% | SF-268 CNS 34.2% | SF-295 CNS 19.2% | UACC-257 melanoma 38.5%

COc1ccc(F)c(F)c1C(=O)c1cnc(NC2CCN(S(C)(=O)=O)CC2)nc1N
inactive: 786-0 renal 14.4% | DU-145 prostate 10.3%
active: NCI-H23 lung -36.5% | NCI-H226 lung 3.23% | NCI-H322M lung 2.76% | HOP-62 NSCLC -24.7% | NCI-H460 lung 3.3% | NCI-H522 lung -29.5% | A549/ATCC NSCLC 3.28% | COLO 205 colon -79.7% | K-562 leukemia 5.89% | MALME-3M melanoma -28.3% | MDA-MB-231 breast 2.97% | RXF 393 renal -62% | SF-268 CNS 6.42% | SF-295 CNS 8.69% | SF-539 CNS -33.8% | UACC-257 melanoma -28% | M14 melanoma -23.6%

CCCCN1CCCC[C@@H]1C(=O)N[C@H](C(=O)N(C)[C@H](CCc1nc(C(=O)N[C@@H](Cc2ccccc2)C[C@H](C)C(=O)OC)cs1)C(C)C)C(C)C
inactive: NCI-H23 lung 59.7% | NCI-H226 lung 80.6% | NCI-H322M lung 75.6% | HOP-62 NSCLC 80.8% | NCI-H460 lung 94.6% | HOP-92 NSCLC 18.8% | NCI-H522 lung 49.6% | A549/ATCC NSCLC 81.8% | 786-0 renal 77.4% | DU-145 prostate 92.9% | K-562 leukemia 22.9% | MALME-3M melanoma 45.1% | MDA-MB-231 breast 71.5% | SF-268 CNS 84.3% | SF-295 CNS 49.4% | SF-539 CNS 82.8% | M14 melanoma 49.9%
